Results as given in PubChem BioAssay (EPA / NIEHS).
The source made the active and inactive calls. How the source made its calls: active means hit-call score of the fitted dose curve at least 0.9, where 1 is the maximum; inactive means score below 0.9.

Legend:
Settings in all cases: mRNA level, 48 h; actives raise or lower the signal
[1] = read-out: Lipase C (LIPC), LIPC (gene 3990); test: LTEA_HepaRG_LIPC: Life Technologies and Expression Analysis (LTEA) Assay for Lipase C (LIPC) using HepaRG (AID 2283514)
Outline: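 In this multiplexed gene-expression screen, human HepaRG cultures received test chemicals for 48 h across eight concentrations with 100 uM highest, in duplicate. Values reflect LIPC mRNA induction or suppression versus DMSO vehicle, from normalized qRT-PCR.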

[2] = read-out: Lipoprotein lipase (LPL), LPL (gene 4023); test: LTEA_HepaRG_LPL: Life Technologies and Expression Analysis (LTEA) Assay for Lipoprotein lipase (LPL) using HepaRG (AID 2283515)
Outline: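 Concentration-response testing used half-log steps from 100 uM in 0.5% DMSO on human HepaRG cells, 48 h, duplicate wells. Phenobarbital 1 mM served as induction control; LPL mRNA was normalized to ACTB, GAPDH, POLR2A.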

[3] = read-out: MicroRNA 122 (MIR122), gene 406906; test: LTEA_HepaRG_MIR122: Life Technologies and Expression Analysis (LTEA) Assay for MicroRNA 122 (MIR122) using HepaRG (AID 2283516); further: the transcript read is the microRNA miR-122
Outline: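 Human liver HepaRG cultures receive test chemicals for 48 h at eight half-log concentrations from 100 uM. Expression is quantified by qRT-PCR with ACTB/GAPDH/POLR2A normalization and fitted bidirectionally against 0.5% DMSO.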

[4] = read-out: matrix metalloproteinase-10 (MMP10), MMP10 (gene 4319); test: LTEA_HepaRG_MMP10: Life Technologies and Expression Analysis (LTEA) Assay for matrix metalloproteinase-10 (MMP10) using HepaRG (AID 2283517)
Outline: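 In differentiated HepaRG cultures kept in 0.5% DMSO, test chemicals act for 48 h over an eight-point range with a top dose of 100 uM. Expression is then quantified by TaqMan RT-PCR against ACTB, GAPDH and POLR2A.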

MYC, MYC (gene 4609) = test: LTEA_HepaRG_MYC: Life Technologies and Expression Analysis (LTEA) Assay for MYC using HepaRG (AID 2283518)
Outline: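 Cells are thawed, plated and cultured 48 h, then treated for 48 h with test chemicals (eight half-log concentrations from 100 uM, 0.5% DMSO vehicle). RNA is isolated and MYC expression quantified by qRT-PCR against three housekeeping genes.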

[5] = read-out: matrix metalloproteinase-3 (MMP3), MMP3 (gene 4314); test: LTEA_HepaRG_MMP3: Life Technologies and Expression Analysis (LTEA) Assay for matrix metalloproteinase-3 (MMP3) using HepaRG (AID 2283519)
Outline: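 Human liver HepaRG cultures received chemicals (top concentration 100 uM, 0.5% DMSO) for 48 h in duplicate. MMP3 mRNA induction or loss was then assessed via TaqMan qRT-PCR with housekeeping-gene normalisation.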

[6] = read-out: Paternally Expressed 10 (PEG10), PEG10 (gene 23089); test: LTEA_HepaRG_PEG10: Life Technologies and Expression Analysis (LTEA) Assay for Paternally Expressed 10 (PEG10) using HepaRG (AID 2283520);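 on AC50: PEG10 transcript by qRT-PCR normalised to ACTB GAPDH and POLR2A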
Outline: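 Human HepaRG cultures are dosed for 48 h across an eight-point half-log series starting at 100 uM, with 0.5% DMSO as vehicle and baseline. Gain or loss of PEG10 transcript is measured by qRT-PCR and fitted in both directions.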

[7] = read-out: Protein phosphatase 2A (PPP2R4), PTPA (gene 5524); test: LTEA_HepaRG_PPP2R4: Life Technologies and Expression Analysis (LTEA) Assay for Protein phosphatase 2A (PPP2R4) using HepaRG (AID 2283522)
Outline: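 Cells were plated, cultured 48 h, switched to serum-free induction medium, then dosed for 48 h (8 points, max 100 uM, 0.5% DMSO). RNA was isolated and PPP2R4 expression measured by TaqMan qRT-PCR.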

[8] = read-out: Phosphatase and tensin (PTEN), PTEN (gene 5728); test: LTEA_HepaRG_PTEN: Life Technologies and Expression Analysis (LTEA) Assay for Phosphatase and tensin (PTEN) using HepaRG (AID 2283523)
Outline: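 Expression of PTEN is quantified in the human liver line HepaRG following two days of dosing (top concentration 100 uM, half-log dilutions, 0.5% DMSO). Values derive from bidirectional curve fitting relative to DMSO controls.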

[9] = read-out: solute carrier (SLC22A1), SLC22A1 (gene 6580); test: LTEA_HepaRG_SLC22A1: Life Technologies and Expression Analysis (LTEA) Assay for solute carrier (SLC22A1) using HepaRG (AID 2283524)
Outline: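 Transcript induction or suppression of SLC22A1 in human HepaRG cultures is scored after 48 h chemical treatment, with DMSO (0.5%) as baseline for bidirectional fitting. Concentrations span eight half-log points topping at 100 uM.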

[10] = read-out: Pyruvate Dehydrogenase Kinase 4 (PDK4), PDK4 (gene 5166); test: LTEA_HepaRG_PDK4: Life Technologies and Expression Analysis (LTEA) Assay for Pyruvate Dehydrogenase Kinase 4 (PDK4) using HepaRG (AID 2283525)
Outline: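 Eight-point, half-log concentration series (max 100 uM, 0.5% DMSO) applied to differentiated HepaRG cells for 48 h in duplicate. Endpoint: PDK4 mRNA induction or repression by qRT-PCR against DMSO baseline.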

[11] = read-out: NAD(P)H dehydrogenase [quinone] 1 (NQO1), NQO1 (gene 1728); test: LTEA_HepaRG_NQO1: Life Technologies and Expression Analysis (LTEA) Assay for NAD(P)H dehydrogenase [quinone] 1 (NQO1) using HepaRG (AID 2283526)
Outline: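 Transcript induction or suppression is quantified by qRT-PCR in human HepaRG liver cells dosed for 48 hours. Eight half-log concentrations topping at 100 uM are used, with 0.5% DMSO as vehicle and baseline.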

[12] = read-out: Nuclear factor erythroid 2-related factor 2 (Homo sapiens) (UniProt Q16236); test: LTEA_HepaRG_NFE2L2: Life Technologies and Expression Analysis (LTEA) Assay for Nuclear factor erythroid 2-related factor 2 (NFE2L2) Transcription Factor using HepaRG (AID 2283527);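 further: TaqMan qRT-PCR transcript level normalised to ACTB GAPDH and POLR2A housekeeping genes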
Outline: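 Human liver HepaRG line treated in duplicate for 48 h with an eight-point series topping at 100 uM. Gene expression of NFE2L2 by qRT-PCR, bidirectionally fitted against the vehicle control.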

[13] = read-out: Signal transducer and activator of transcription 3 (Homo sapiens) (UniProt P40763); test: LTEA_HepaRG_STAT3: Life Technologies and Expression Analysis (LTEA) Assay for Signal transducer and activator of transcription (STAT3) using HepaRG (AID 2283529)
Outline: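 In this transcriptional endpoint, HepaRG cultures receive test chemicals at up to 100 uM for 48 h, tested in duplicate. STAT3 mRNA is normalized to ACTB, GAPDH and POLR2A.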

[14] = read-out: solute carrier (SLCO1B1), SLCO1B1 (gene 10599); test: LTEA_HepaRG_SLCO1B1: Life Technologies and Expression Analysis (LTEA) Assay for solute carrier (SLCO1B1) using HepaRG (AID 2283530)
Outline: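 Gain or loss of SLCO1B1 mRNA is fitted against the 0.5% DMSO vehicle in human HepaRG liver cells treated 48 h at up to 100 uM in half-log steps. Expression comes from qRT-PCR normalized to endogenous controls.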

[15] = read-out: Transforming Growth Factor (TGFA), TGFA (gene 7039); test: LTEA_HepaRG_TGFA: Life Technologies and Expression Analysis (LTEA) Assay for Transforming Growth Factor (TGFA) using HepaRG (AID 2283532)
Outline: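 Gene expression of TGFA was quantified by qRT-PCR after human HepaRG cells were treated for 48 h with test chemicals (eight concentrations, highest 100 uM, 0.5% DMSO). Activity in either direction was fitted relative to DMSO.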

[16] = read-out: Transforming Growth Factor (TGFB1), TGFB1 (gene 7040); test: LTEA_HepaRG_TGFB1: Life Technologies and Expression Analysis (LTEA) Assay for Transforming Growth Factor (TGFB1) Transporter using HepaRG (AID 2283533)
Outline: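 Expression change of TGFB1 in human HepaRG cells is measured after a 48 h chemical exposure, up to 100 uM in 0.5% DMSO vehicle. Curves are fitted in both directions relative to the DMSO baseline.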

TIMP1, TIMP1 (gene 7076) = test: LTEA_HepaRG_TIMP1: Life Technologies and Expression Analysis (LTEA) Assay for TIMP1 using HepaRG (AID 2283534);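 further: TaqMan qRT-PCR signal normalized to ACTB GAPDH and POLR2A housekeeping genes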
Outline: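 We dosed human liver HepaRG cultures for 48 hours with up to 100 uM test chemical and measured TIMP1 expression by qRT-PCR. Activity in either direction is fitted relative to the 0.5% DMSO vehicle.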

[17] = read-out: Tumor necrosis factor receptor 1 (TNFRSF1A), TNFRSF1A (gene 7132); test: LTEA_HepaRG_TNFRSF1A: Life Technologies and Expression Analysis (LTEA) Assay for Tumor necrosis factor receptor 1 (TNFRSF1A) using HepaRG (AID 2283535)
Outline: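 Expression of TNFRSF1A in human HepaRG liver cells was measured by qRT-PCR 48 h after chemical dosing (maximum 100 uM). Bidirectional curve fitting used 0.5% DMSO as baseline.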

[18] = read-out: Nuclear factor NF-kappa-B p105 subunit (Homo sapiens) (UniProt P19838); test: LTEA_HepaRG_NFKB1: Life Technologies and Expression Analysis (LTEA) Assay for Nuclear Factor Kappa B Subunit 1 (NFKB1) using HepaRG (AID 2283521);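 further: TaqMan qRT-PCR transcript normalised to ACTB GAPDH and POLR2A housekeeping genes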
Outline: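 Differentiated human HepaRG cells in serum-free induction medium with 0.5% DMSO were exposed for 48 h to eight half-log concentrations, top 100 uM, in duplicate. NFKB1 mRNA measured by Fluidigm TaqMan qRT-PCR, normalised to ACTB, GAPDH and POLR2A; bidirectional fit versus DMSO.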

Measured: AC50

Sequence of Signal transducer and activator of transcription 3 (Homo sapiens) (P40763 whole entry, looked up): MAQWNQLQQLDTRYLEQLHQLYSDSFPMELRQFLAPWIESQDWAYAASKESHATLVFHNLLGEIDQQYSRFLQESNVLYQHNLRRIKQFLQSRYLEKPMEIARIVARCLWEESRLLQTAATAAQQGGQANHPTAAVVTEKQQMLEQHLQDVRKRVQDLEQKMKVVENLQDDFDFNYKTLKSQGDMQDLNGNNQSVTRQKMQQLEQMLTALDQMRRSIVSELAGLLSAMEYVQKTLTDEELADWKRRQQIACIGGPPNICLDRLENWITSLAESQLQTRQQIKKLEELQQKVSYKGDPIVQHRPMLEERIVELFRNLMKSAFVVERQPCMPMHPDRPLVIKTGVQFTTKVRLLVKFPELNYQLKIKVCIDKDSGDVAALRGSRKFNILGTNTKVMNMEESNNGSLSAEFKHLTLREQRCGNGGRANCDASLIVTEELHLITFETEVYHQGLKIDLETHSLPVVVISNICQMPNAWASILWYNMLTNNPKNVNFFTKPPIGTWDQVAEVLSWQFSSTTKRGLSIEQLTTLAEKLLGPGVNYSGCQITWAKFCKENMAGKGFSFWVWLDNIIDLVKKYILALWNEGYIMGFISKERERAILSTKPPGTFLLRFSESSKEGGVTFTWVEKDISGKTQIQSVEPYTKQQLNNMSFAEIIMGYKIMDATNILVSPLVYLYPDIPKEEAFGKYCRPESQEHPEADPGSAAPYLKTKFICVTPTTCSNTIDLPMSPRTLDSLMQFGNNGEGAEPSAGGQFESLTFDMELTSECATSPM
Sequence of Nuclear factor erythroid 2-related factor 2 (Homo sapiens) (Q16236 whole entry, looked up): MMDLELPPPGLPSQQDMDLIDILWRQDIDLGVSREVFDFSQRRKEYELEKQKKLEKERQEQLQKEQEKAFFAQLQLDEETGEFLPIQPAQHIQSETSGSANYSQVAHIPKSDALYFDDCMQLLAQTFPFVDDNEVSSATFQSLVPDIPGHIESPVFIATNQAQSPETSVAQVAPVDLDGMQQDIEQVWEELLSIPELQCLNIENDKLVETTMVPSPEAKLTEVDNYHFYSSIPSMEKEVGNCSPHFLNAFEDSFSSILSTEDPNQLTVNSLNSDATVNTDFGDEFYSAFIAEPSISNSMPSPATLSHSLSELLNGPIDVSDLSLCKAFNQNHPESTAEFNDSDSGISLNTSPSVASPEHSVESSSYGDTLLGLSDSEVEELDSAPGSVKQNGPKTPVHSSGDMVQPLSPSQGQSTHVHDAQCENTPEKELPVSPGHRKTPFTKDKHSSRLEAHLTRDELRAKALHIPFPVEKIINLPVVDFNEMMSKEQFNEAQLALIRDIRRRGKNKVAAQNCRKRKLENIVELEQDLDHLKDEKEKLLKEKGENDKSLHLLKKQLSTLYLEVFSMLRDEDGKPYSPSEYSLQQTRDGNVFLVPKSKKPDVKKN
Sequence of Nuclear factor NF-kappa-B p105 subunit (Homo sapiens) (P19838 whole entry, looked up): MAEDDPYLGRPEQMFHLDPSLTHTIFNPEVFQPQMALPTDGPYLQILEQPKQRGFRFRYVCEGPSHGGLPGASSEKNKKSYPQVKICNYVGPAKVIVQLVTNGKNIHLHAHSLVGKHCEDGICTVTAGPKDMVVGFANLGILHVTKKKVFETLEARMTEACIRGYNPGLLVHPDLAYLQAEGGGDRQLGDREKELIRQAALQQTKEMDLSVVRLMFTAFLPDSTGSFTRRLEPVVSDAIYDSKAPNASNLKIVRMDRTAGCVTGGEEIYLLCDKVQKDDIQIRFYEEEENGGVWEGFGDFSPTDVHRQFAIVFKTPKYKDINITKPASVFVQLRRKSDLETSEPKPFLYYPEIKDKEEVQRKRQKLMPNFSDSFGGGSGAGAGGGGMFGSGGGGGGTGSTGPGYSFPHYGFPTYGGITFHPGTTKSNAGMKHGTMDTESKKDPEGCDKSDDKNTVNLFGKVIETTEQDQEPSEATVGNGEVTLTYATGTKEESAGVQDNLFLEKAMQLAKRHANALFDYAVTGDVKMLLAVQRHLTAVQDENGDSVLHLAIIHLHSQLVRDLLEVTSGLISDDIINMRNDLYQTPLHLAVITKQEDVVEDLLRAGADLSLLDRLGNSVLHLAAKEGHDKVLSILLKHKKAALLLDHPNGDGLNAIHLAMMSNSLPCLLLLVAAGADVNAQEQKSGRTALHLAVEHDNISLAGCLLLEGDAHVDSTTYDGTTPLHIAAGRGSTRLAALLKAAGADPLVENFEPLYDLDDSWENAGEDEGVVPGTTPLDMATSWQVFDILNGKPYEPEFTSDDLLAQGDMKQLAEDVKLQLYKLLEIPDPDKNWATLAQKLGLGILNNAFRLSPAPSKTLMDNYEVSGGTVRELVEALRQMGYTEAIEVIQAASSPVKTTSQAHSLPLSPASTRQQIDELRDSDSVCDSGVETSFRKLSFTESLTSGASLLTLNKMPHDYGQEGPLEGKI

CCC(=O)C(CC(C)N(C)C)(c1ccccc1)c1ccccc1 (centres undefined)
active: [6] 26.3 µM
not listed: [18]
inactive: all other assays above

Cn1sc(Cl)cc1=O
inactive: all assays above

O=c1[nH]c(=O)[nH]c(=O)[nH]1
inactive: all assays above
